Reference: PubChem BioAssay (EPA / NIEHS)
Where “and” joins values, the source holds several entries; their conditions need not be identical. Equal values may be shown once. Where a structure was tested more than once in an assay, its records may differ in their call. Calls of active or inactive are those of the source. Rule for the calls: active = hit-call score of the fitted dose curve at least 0.9, where 1 is the maximum; inactive = score below 0.9.

What follows are compounds tested on Interleukin 2 (IL2), IL2 (gene 3558) (assay: BSK_BT_xIL2: BioMAP Diversity Plus: BT Assay for Interleukin 2 (IL2) Biomarker Activity (AID 2284245)). Details: primary human B cells with PBMC.
Protocol: BSK_BT is a cell-based, multiplexed-readout assay that uses B cell and peripheral blood mononuclear cells, a human vascular primary cell co-culture, with measurements taken at 24 hours after chemical dosing in a microplate: 96-well plate.BSK_BT_xIL2 is an assay component measured in the BSK_BT assay. It measures secreted IL-2 related to regulation of gene expression using LumineX xMAP technology.Data from the assay component BSK_BT_xIL2 was analyzed at the endpoint, BSK_BT_xIL2, in the positive analysis fitting direction relative to DMSO as the negative control and baseline of activity. Using a type of cytokine quantitation reporter, gain or loss-of-signal activity can be used to understand protein changes. To generalize the intended target to other relatable targets, this assay endpoint is annotated to the 'cytokine' intended target family, where the subfamily is 'interleukins'.
The levels of cell surface (or secreted, indicated by the prefix "s") biomarker endpoints were measured by ELISA. Overt cytotoxicity to cells in confluent adherent cultures (all systems other than the BT system) was assessed by measuring total protein levels using sulforhodamine B (SRB) staining in parallel cultures at the time of biomarker measurements, indicated as SRB endpoints. For proliferation assays for adherent cell types, individual cell types are cultured at sub-confluence and relative cell numbers quantified by SRB staining at time points optimized for each system (48 h: 3C and CASM3C systems; 72 h: BT and HDF3CGF systems; 96 h: SAg system). SRB was performed by staining cells with 0.1% SRB after fixation with 10% TCA and reading wells at 560 nm.Viability and proliferation of PBMC (T cells) was quantified by Alamar Blue reduction for the SAg and BT systems. For PBMC viability (referred to as PBMC Cytotoxicity within the assay endpoint names), cells were plated (75,000/well in a 96-well plate) and then chemical samples added for 1 h before addition of activators, SEB and TSST-1 (20 ng/mL final concentration each). Cells were incubated for 90 h. Then, Alamar Blue (20 uL/well) (Invitrogen, Cat DAL1100) was added for 6 h, and the plates were read with a fluorescence microplate reader at 546/580 nm (excitation/emission). For PBMC proliferation, cells were plated and activated as above but incubated for only 16 h prior to addition of Alamar Blue. Plates were read after 6 h.

SMILES | AC50 | outcome
O=C(CC(=O)C(F)(F)C(F)(F)C(F)(F)F)c1cccs1 | 55.6 µM (active) and 46.2 µM (active) | –
COc1cc(OC)nc(NC(=O)NS(=O)(=O)Nc2ccccc2C(=O)N(C)C)n1 | – | inactive
O=P(O)(O)CCC(F)(F)C(F)(F)C(F)(F)C(F)(F)C(F)(F)C(F)(F)C(F)(F)C(F)(F)F | – | inactive
C=CC(=C)CC/C=C(\C)CCC=C(C)C | – | inactive
C=CC(C)(CCC=C(C)C)OC(C)=O (centres undefined) | – | inactive
C=COC(=O)C(C)(C)CCCCCC | – | inactive
Cc1ccc(C(=O)c2ccccc2)cc1 | – | inactive
C=CC(=O)OCCC(F)(F)C(F)(F)C(F)(F)C(F)(F)C(F)(F)C(F)(F)C(F)(F)C(F)(F)F | – | inactive
O=C(NCc1ncc(C(F)(F)F)cc1Cl)c1c(Cl)cccc1Cl | 32.1 µM (active) | –
COc1cccc(O)c1 | – | inactive
COC1=CC(=O)C[C@@H](C)[C@]12Oc1c(Cl)c(OC)cc(OC)c1C2=O | – | inactive
C[C@]12CC[C@@H]3c4ccc(O)cc4CC[C@H]3[C@@H]1C[C@@H](O)[C@@H]2O | – | inactive
O=S(=O)(O)C(F)(F)C(F)(F)C(F)(F)C(F)(F)C(F)(F)C(F)(F)C(F)(F)C(F)(F)C(F)(F)C(F)(F)F | – | inactive
O=C(O)C(F)(F)OC(F)(F)C(F)(F)OC(F)(F)C(F)(F)OC(F)(F)C(F)(F)C(F)(F)C(F)(F)F | 44.9 µM (active) | inactive
NC(=NCCCCCCN=C(N)/N=C(\N)Nc1ccc(Cl)cc1)/N=C(\N)Nc1ccc(Cl)cc1 | 8.05 µM (active) | –
CC(C)(C)c1ccc(O)c(O)c1 | – | inactive
OCCN1CN(CCO)CN(CCO)C1 | 31.3 µM (active) | –
CN(C)c1ccc(C(=C2C=CC(=[N+](C)C)C=C2)c2ccccc2)cc1 | 0.432 µM (active) | –
O=C(O)CCC(F)(F)C(F)(F)C(F)(F)C(F)(F)C(F)(F)F | – | inactive

SMILES | AC50 | outcome
O=C(NO)c1ccccc1 | 19.2 µM (active) | –
Oc1cc2ccccc2cc1O | – | inactive
CCCCCc1ccc(O)cc1 | – | inactive
CCCCC(CC)C(=O)OCCOCCOCCOCCOC(=O)C(CC)CCCC (centres undefined) | 0.016 µM (active) | –
CC1=NN(c2ccccc2)C(=O)C1 | – | inactive
Cc1ccc(N=Nc2c(O)ccc3ccccc23)c(C)c1 | – | inactive
CN(Cc1cnc2nc(N)nc(N)c2n1)c1ccc(C(=O)N[C@@H](CCC(=O)O)C(=O)O)cc1 | – | inactive
CCOC(=O)CN[C@@H](C(=O)N1CC[C@H]1C(=O)NCc1ccc(/C(N)=N/O)cc1)C1CCCCC1 | – | inactive
CCCCCCCCCCCCCCCCCC[N+](C)(C)Cc1ccccc1 | 1.97 µM (active) | –
Cc1cccc2c1ccc1ccccc12 | – | inactive
O=C1OC2(c3ccccc31)c1cc(I)c(O)c(I)c1Oc1c2cc(I)c(O)c1I | – | inactive
COCN(COC)c1nc(N(COC)COC)nc(N(COC)COC)n1 | – | inactive
O=P(O)(O)CCC(F)(F)C(F)(F)C(F)(F)C(F)(F)C(F)(F)C(F)(F)F | – | inactive
CN(CCO)S(=O)(=O)C(F)(F)C(F)(F)C(F)(F)C(F)(F)C(F)(F)C(F)(F)C(F)(F)C(F)(F)F | – | inactive
Clc1ccc(Nc2nnc(Cc3ccncc3)c3ccccc23)cc1 | – | inactive
CC[N+](CC)(CC)Cc1ccccc1 | – | inactive
OCC(F)(F)C(F)(F)C(F)(F)C(F)(F)C(F)(F)C(F)(F)C(F)(F)C(F)(F)C(F)(F)C(F)(F)C(F)(F)F | – | inactive
O=C(O)CCC(F)(F)C(F)(F)C(F)(F)C(F)(F)C(F)(F)C(F)(F)F | – | inactive
O=C1c2ccc(O)c(O)c2C(=O)c2c(O)ccc(O)c21 | – | inactive
